This passage reports outcome and activity change, negative = cytotoxicity results from PubChem BioAssay (Tox21).

Inconclusive results are not listed. Unmarked numbers belong to inactive results. The source made the active and inactive calls. Calls follow the shape of the dose curve; as a rule, active = well fitted cell-killing curve with a large enough effect in the repeat runs; inconclusive = weak or mixed curves, or effect the other way; inactive = no such curve, though single readings can be large or run the other way.
% is scaled to controls: 0 for no effect and ±100 for the full control effect.

The assay in a line: qHTS assay to identify small molecule agonists of the RXR signaling pathway - cell viability counter screen (AID 1159529). Also: nearly all actives have a fitted effect of over 50% in size. The settings on record: RXR-alpha-bla HEK293T viability, CellTiter-Glo, 16 h; series mostly up to 76.8 µM. The text has this: National Center for Advancing Translational Sciences [NCATS]
NIH Chemical Genomics Center [NCGC]
U.S. Environmental Protection Agency [EPA]
National Institutes of Environmental Health Sciences [NIEHS]
National Toxicology Program [NTP]
U.S. Food and Drug Administration [FDA]
The Retinoid X receptor (RXR), a nuclear hormone receptor expressed in liver, spleen, placenta, epidermis, central nervous system. These receptors are able to form homo and heterodimers with other nuclear receptors and due to this heterodimerizing ability, RXR functions as master regulators producing diverse physiological effects. Three subtypes of RXR exist; alpha, beta and gamma. Retinoid X receptor alpha (RXR-alpha) has potential roles in metabolic signaling pathways, skin alopecia, dermal cysts, cardiac development, insulin sensitization etc. Therefore screening environmental chemicals on RXR-alpha signaling can be used for the studies focused on such therapeutic applications. For quantification of RXR-alpha ligands signaling, GeneBLAzer RXR alpha-UAS-bla HEK 293T (Life Technologies, Carlsbad, CA) cells containing a beta-lactamase reporter-gene under control of Retinoid X receptor-alpha response element were used to screen Tox21 10K library. The cytotoxicity of the Tox21 compound library against the RXR-alpha HEK 293T cell line was tested in parallel by measuring cell viability using CellTiter-Glo assay (Promega Corporation, Madison, WI) in the same wells.
Tox21 Assay Protocol Summary:
RXR-alpha HEK 293T cells were dispensed at 2,000 cells/6 uL of assay medium containing 2% charcoal-stripped FBS using a Multidrop Combi (ThermoFisher Scientific, Waltham, MA) dispenser. The assay was performed in black wall/clear-bottom 1536-well plates (Greiner Bio-One North America Inc. Monroe, NC). Tetraoctyl ammonium bromide was used as a positive control in the cytotoxicity screen. After the assay plates were incubated at 37 C and 5% CO2 for 5 hr, 23 nL of compounds dissolved in DMSO, positive control or DMSO only were transferred to the assay plate by a Pintool station (Kalypsys, San Diego, CA). The assay plates were incubated at 37 C and 5% CO2 for 16 hr. One uL of LiveBLAzer B/G FRET substrate (Life Technologies) was added using a Flying Reagent Dispenser (FRD) (Aurora Discovery, San Diego, CA) and the plates were incubated at room temperature for 2 hr. Fluorescence intensity (405 nm excitation, 460/530 nm emission) was measured using an Envision plate reader (PerkinElmer, Shelton, CT). For cytotoxicity, 4 uL/well of CellTiter-Glo reagent was added into the assay plates using an FRD. After 30 min incubation at room temperature, the luminescence intensity was measured using a ViewLux plate reader (PerkinElmer).
A general note: qHTS replaces the single test concentration by a dilution series.
Consider `CC(=O)Nc1ccc(S(=O)(=O)Nc2ccc([N+](=O)[O-])cc2)cc1`, for which the molecule was classed as inactive.

Take `Nc1ccc(S(=O)(=O)Nc2ccc(Cl)nn2)cc1`: the molecule was called inactive.

For the molecule `O=C1O[C@@H]2[C@@H](O)[C@H](O)O[C@@H]2[C@H]1O`, the molecule was classed as inactive.

For `CC(C)(C)c1n[nH]c(=S)n(N)c1=O`, the outcome was inactive.

As for `Nc1ncnc(Nc2ccccc2)n1`, the molecule was classed as inactive.

As to `O=C1c2ccccc2C(=O)c2cc(S(=O)(=O)O)ccc21`, the molecule was classed as inactive.

Take `C=C(C)C(=O)OCCN(CC)CC`: the molecule was called inactive.

Consider `Cc1cc(NC(=O)C2=C(O)c3ccccc3S(=O)(=O)N2C)no1`, for which the outcome was inactive.

Turning to `C[Si](C)=O`, the activity change, negative = cytotoxicity was 0.062% [at 6.97 µM].

On to `COc1ccc2c(c1)C(=O)N(CCc1ccc(S(=O)(=O)NC(=O)NC3CCCCC3)cc1)C(=O)C2(C)C`, for which the result was inactive.

Take `Cc1cccc(C)c1OCC(C)N` (stereo not given): the molecule was classed as inactive.

Consider `CCO[Si](CCCS)(OCC)OCC`, for which the molecule was classed as inactive.

For the molecule `O=C(OCC(O)CO)c1ccccc1Nc1ccnc2c(C(F)(F)F)cccc12` (stereo not given), the molecule was called inactive.

For `CCCCCCCCCCCCCC`, the molecule was classed as inactive.

Turning to `O=P(O)(O)OP(=O)(O)O`, the molecule was called inactive.

Take `BrCc1cccc(Oc2ccccc2)c1`: the result was inactive.

Turning to `COCCOC(=O)C1=C(C)NC(C)=C(C(=O)OC(C)C)C1c1cccc([N+](=O)[O-])c1` (stereo not given), the call was inactive.

Turning to `CCC(CC)CO`, the result was inactive.

As to `CCCOC(OCCC)OCCC`, the molecule was called inactive.

Regarding `CC(=O)NCc1c(I)c(NC(C)=O)c(I)c(C(=O)O)c1I`, the molecule was called inactive.

Consider `C=CC(OCC)OCC`, for which the call was inactive.

On to `O=C(OCC(COC(=O)c1cccnc1)(COC(=O)c1cccnc1)COC(=O)c1cccnc1)c1cccnc1`, for which the molecule was classed as inactive.

Take `O=S(=O)(O)c1ccc2cc(O)c(S(=O)(=O)O)cc2c1`: the result was inactive.

Regarding `O=S(=O)(O)c1cc(O)c2ccc(Nc3ccccc3)cc2c1`, the molecule was called inactive.

With `OCCCCC(O)CO` (stereo not given), the outcome was inactive.

Take `CN(C)c1ccc(C=O)cc1`: the result was inactive.

Consider `CC(=O)N[C@@H](CCC(=O)O)C(=O)O`, for which the molecule was called inactive.

For the molecule `CC(C)c1ccc2cc(C(C)C)ccc2c1`, the molecule was called inactive.

Consider `O=C(NCCc1c[nH]c2ccccc12)c1cccnc1`, for which the call was inactive.

`CC(C)CC(=O)O`: the molecule was called inactive.

In the case of `N#Cc1ccc(C(=O)O)cc1`, the outcome was inactive.

On to `CCCCNC1CC(C)(C)NC(C)(C)C1`, for which the outcome was inactive.

`O=C(CCNNC(=O)c1ccncc1)NCc1ccccc1`: the molecule was classed as inactive.

Consider `O=C(O)c1cc(Cl)cc([N+](=O)[O-])c1Cl`, for which the molecule was called inactive.

Take `NNc1nnc(NN)c2ccccc12`: the result was inactive.

Take `CC(=O)Nc1ccc(S(=O)(=O)Cl)cc1`: the molecule was called inactive.

For the molecule `CNC(=O)[C@H]1O[C@@H](n2cnc3c(NCc4cc(Cl)ccc4OCc4cc(C)no4)ncnc32)[C@H](O)[C@@H]1N`, the call was inactive.

On to `CC1COc2ccccc2N1` (stereo not given), for which the molecule was classed as inactive.

In the case of `CC(=O)NCCCCCC(=O)O`, the result was inactive.

Consider `CNS(=O)(=O)CCc1ccc2[nH]cc(C3CCN(C)CC3)c2c1`, for which the call was inactive.
